# Reference: PubChem BioAssay AID1159580 (chemical genetic matrix, 2015)
# The campaign covered roughly 5,500 compounds. About 2,000 (36%) were called active. Not shown: some 18% with an inconclusive outcome. Some of the results follow. Unmarked numbers belong to inactive results. No stated cut-off is given here; in the data, active means normalized growth mostly below about 0.91 (no sharp cut-off); inconclusive means no clear call, values can overlap the other calls; inactive means mostly above about 0.92.
# Test: chemical genetic growth profiling, strain panel (AID 1159580);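 further: tested at 20 µM; growth read once vehicle control cultures reached saturation at 30 °C; 1 = growth at the plate median or of vehicle wells; lower values mean less growth of the strain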
# Settings: S. cerevisiae deletion strains, growth OD
smiles,measurement,setting,value
Cc1ccc(-c2csc(-c3cccnc3)n2)c(C)c1,normalized growth,"locus YAR019C, strain CDC15, hits give low values",0.948
same,normalized growth,"locus YBL105C, strain PKC1, hits give low values",0.967
same,normalized growth,"locus YBR135W, strain CKS1, hits give low values",0.954
same,normalized growth,"locus YBR136W, strain MEC1, hits give low values",0.958
same,normalized growth,"locus YBR160W, strain CDC28, hits give low values",0.963
same,normalized growth,"locus YDL017W, strain CDC7, hits give low values",0.967
same,normalized growth,"locus YDL028C, strain MPS1, hits give low values",0.964
same,normalized growth,"locus YDL101C, strain DUN1, hits give low values",0.938
same,normalized growth,"locus YDL108W, strain KIN28, hits give low values",0.964
same,normalized growth,"locus YDL132W, strain cdc53, hits give low values",0.946
same,normalized growth,"locus YDL214C, strain PRR2, hits give low values",0.88
same,normalized growth,"locus YDR052C, strain DBF4, hits give low values",0.96
same,normalized growth,"locus YDR054C, strain cdc34, hits give low values",0.943
same,normalized growth,"locus YDR226W, strain ADK1, hits give low values",0.964
same,normalized growth,"locus YDR477W, strain SNF1, hits give low values",0.87
same,normalized growth,"locus YER123W, strain YCK3, hits give low values",0.769
same,normalized growth,"locus YER133W, strain GLC7, hits give low values",0.85
same,normalized growth,"locus YFL009W, strain cdc4, hits give low values",0.954
same,normalized growth,"locus YFL029C, strain CAK1, hits give low values",0.943
same,normalized growth,"locus YFR003C, strain YPI1, hits give low values",0.959
same,normalized growth,"locus YFR019W, strain FAB1, hits give low values",0.821
same,normalized growth,"locus YFR028C, strain CDC14, hits give low values",0.947
same,normalized growth,"locus YGR040W, strain KSS1, hits give low values",0.832
same,normalized growth,"locus YGR052W, strain FMP48, hits give low values",0.933
same,normalized growth,"locus YGR092W, strain DBF2, hits give low values",0.737
same,normalized growth,"locus YHR030C, strain SLT2, hits give low values",0.763 (active)
same,normalized growth,"locus YHR079C, strain IRE1, hits give low values",0.839
same,normalized growth,"locus YHR082C, strain KSP1, hits give low values",0.901
same,normalized growth,"locus YHR205W, strain SCH9, hits give low values",0.886
same,normalized growth,"locus YIL147C, strain SLN1, hits give low values",0.957
same,normalized growth,"locus YJL095W, strain BCK1, hits give low values",0.772
same,normalized growth,"locus YJL128C, strain PBS2, hits give low values",0.946
same,normalized growth,"locus YJL157C, strain FAR1, hits give low values",0.898
same,normalized growth,"locus YJR016C, strain ILV3, hits give low values",0.956
same,normalized growth,"locus YJR066W, strain TOR1 (second series), hits give low values",0.796
same,normalized growth,"locus YJR066W, strain TOR1, hits give low values",0.833
same,normalized growth,"locus YKL048C, strain ELM1, hits give low values",0.939
same,normalized growth,"locus YKL067W, strain YNK1, hits give low values",0.897
same,normalized growth,"locus YKL101W, strain HSL1, hits give low values",0.914
same,normalized growth,"locus YKL193C, strain SDS22, hits give low values",0.945
same,normalized growth,"locus YKL203C, strain TOR2, hits give low values",0.847
same,normalized growth,"locus YLR113W, strain HOG1, hits give low values",0.854 (active)
same,normalized growth,"locus YLR133W, strain CKI1, hits give low values",0.905
same,normalized growth,"locus YLR403W, strain SFP1, hits give low values",0.809
same,normalized growth,"locus YML070W, strain DAK1, hits give low values",0.891
same,normalized growth,"locus YMR001C, strain CDC5, hits give low values",0.957
same,normalized growth,"locus YMR205C, strain PFK2 (second series), hits give low values",0.879
same,normalized growth,"locus YMR277W, strain FCP1, hits give low values",0.951
same,normalized growth,"locus YNL006W, strain LST8, hits give low values",0.96
same,normalized growth,"locus YNL020C, strain ARK1, hits give low values",0.898
same,normalized growth,"locus YNL161W, strain CBK1, hits give low values",0.96
same,normalized growth,"locus YNL183C, strain NPR1, hits give low values",0.826
same,normalized growth,"locus YNL207W, strain RIO2, hits give low values",0.935
same,normalized growth,"locus YNL222W, strain SSU72, hits give low values",0.955
same,normalized growth,"locus YNL307C, strain MCK1 (second series), hits give low values",0.862
same,normalized growth,"locus YOL078W, strain AVO1, hits give low values",0.953
same,normalized growth,"locus YOL136C, strain PFK27, hits give low values",0.894
same,normalized growth,"locus YOR061W, strain CKA2, hits give low values",0.912
same,normalized growth,"locus YOR119C, strain RIO1, hits give low values",0.881
same,normalized growth,"locus YOR231W, strain MKK1, hits give low values",0.841
same,normalized growth,"locus YOR329C, strain SCD5, hits give low values",0.951
same,normalized growth,"locus YPL031C, strain PHO85, hits give low values",0.832
same,normalized growth,"locus YPL153C, strain RAD53, hits give low values",0.838
same,normalized growth,"locus YPL204W, strain HRR25, hits give low values",0.796
same,normalized growth,"locus YPL209C, strain IPL1, hits give low values",0.955
same,normalized growth,"locus YPL256C, strain CLN2, hits give low values",0.849 (active)
same,normalized growth,"locus YPR025C, strain CCL1, hits give low values",0.959
same,normalized growth,"locus YPR106W, strain ISR1, hits give low values",0.957
same,normalized growth,"locus YPR111W, strain DBF20, hits give low values",0.966
same,normalized growth,"strain NNK1, hits give low values",0.947
same,normalized growth,"strain TSCII, hits give low values",0.948
CC(C)(C)NC[C@H](O)COc1nsnc1N1CCOCC1,normalized growth,"locus YAL013W, strain DEP1, hits give low values",1.01
same,normalized growth,"locus YAL040C, strain CLN3, hits give low values",1.03
same,normalized growth,"locus YCL061C, strain MRC1 (second series), hits give low values",1
same,normalized growth,"locus YDR363W, strain ESC2, hits give low values",0.989
same,normalized growth,"locus YER002W, strain NOP16, hits give low values",0.998
same,normalized growth,"locus YGR229C, strain SMI1, hits give low values",1.03
same,normalized growth,"locus YMR263W, strain SAP30, hits give low values",0.993
same,normalized growth,"locus YMR307W, strain GAS1, hits give low values",0.992
same,normalized growth,"locus YNL128W, strain TEP1, hits give low values",0.995
same,normalized growth,"locus YNL175C, strain NOP13, hits give low values",0.997
same,normalized growth,"locus YNL197C, strain WHI3, hits give low values",0.99
same,normalized growth,"locus YNL224C, strain SQS1, hits give low values",0.988
same,normalized growth,"locus YOR083W, strain WHI5 (second series), hits give low values",0.996
same,normalized growth,"locus YPL241C, strain CIN2, hits give low values",1
